Hits are enriched below; roughly 5.7% of the tested compounds scored in any of these assays.
TGFb SMAD3 inh = inhibitors of TGF-b signaling; HepG2 CAGA-GFP TGF-b/SMAD3 reporter, GFP fluorescence, 18 h; TGF-beta stimulated, 500 pg/mL final; AID 588855; 410,000 compounds, 1.2% hits; Potency, µM (highest dose often 46.1 µM), without a hit: at the highest dose activity, negative = inhibition, hits mostly inhibitors; also: potency is read from the fitted curve at half-maximal effect; % is scaled to controls: 0 for no effect and ±100 for the full control effect; nearly all actives have a fitted effect of over 65% in size
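GFP signal (ex488/em500-530) from TGF-beta-stimulated HEPG2 CAGA-GFP cells, 500 pg/mL final, 18 h at 37 degrees C in DMEM plus 1% FBS, normalized to unstimulated and DMSO-stimulated controls.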
IL1B secr inh = inflammasome signaling inhibition, IL-1 beta readout; THP-1 LPS/ATP IL-1B secretion, AlphaLISA, 16 h; stronger effect = lower value; activity change, % at 57.5 µM; 360,000 compounds, 4.7% hits; AID 743279; in the data active = activity change below about -50%; inconclusive = mostly about -30% to -49%; also: % is scaled to controls: 0 for no effect and ±100 for the full control effect
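THP-1 cells pretreated 1 hr with compounds (up to 57.5 uM final), then stimulated with LPS (250 ng/mL final) plus ATP (1.25 mM final); secreted IL-1B measured by AlphaLISA after 16 hr, decreased signal indicating inhibition.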
HepG2 tox = counter-screen for TGF-b inhibitors: cytotoxicity in HepG2 cells | HepG2 CAGA-GFP viability, ATP luminescence, 18 h | Potency, µM (series often up to 46.1 µM), for inactives: top-dose activity change, negative = cytotoxicity, usual class: cytotoxic | 410,000 compounds, 0.76% hits; also: potency is read from the fitted curve at half-maximal effect
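HepG2 CAGA-GFP cells (1000/well, DMEM with 1% FBS) received compound, then TGF-beta at 500 pg/mL final, and were incubated 18 hours at 37 degrees C. Viability was read by CellTiter-Glo luminescence. Media-only wells were set as complete cell-killing and DMSO as no toxicity.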
ATXN2 expr inh = ATXN2 expression inhibition | 360,000 compounds, 0.72% hits | HEK-293 ATXN2-luciferase reporter, luminescence, 24 h | Potency, µM (series often up to 57 µM), inactives show top-dose activity change, negative = inhibition, most hits filed as inhibitors; also: potency is read from the fitted curve at half-maximal effect; % is scaled to controls: 0 for no effect and ±100 for the full control effect; nearly all actives have a fitted effect of over 55% in size
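ATXN2-luciferase reporter cells (luciferase flanked by upstream and downstream ATXN2 gene portions) were treated 24 h at 37 °C with compounds at up to 57 uM. SteadyGlo luminescence gave expression; GF-AFC fluorescence gave viability.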
S2 tox = viability counter-screen for ATXN expression inhibitors; S2 cells (HEK-293 line with an ATXN2-luciferase reporter) viability, CellTiter-Fluor protease fluorescence, 24 h; Potency, µM (doses to about 56.7 µM), usual class: cytotoxic; 400,000 compounds, 0.49% hits; also: potency is read from the fitted curve at half-maximal effect; nearly all actives have a fitted effect of over 40% in size
Starred values were filed as active, the others as inactive; [ ] = remark or other dose. Unless noted, calls follow the shape of the dose curve; as a rule, active = well fitted curve in the direction sought with a large enough effect; inconclusive = small, poorly fitted or top-dose-only effect, or another doubt; inactive = no such curve, though single readings can be large; an effect the other way counts as inactive or inconclusive.

For CCn1cc(C(=O)N[C@H](C)c2ccccc2)c(=O)c2cc(F)c(N3CCN(C)CC3)cc21 the results were TGFb SMAD3 inh inconclusive, IL1B secr inh -74.3*, HepG2 tox -31.8%, ATXN2 expr inh -5.1% and S2 tox inconclusive.
Screening CN1C(C(=O)NC(C)(C)C)=CC(c2ccc3c(c2)OCO3)=NS1(=O)=O returned TGFb SMAD3 inh -7.9%, HepG2 tox -11.5%, ATXN2 expr inh -6.5% and S2 tox inactive.
Screening CCOc1ccc(C(=O)c2cn(CC(=O)Nc3ccc(C)c(C)c3)c3ccc(OCC)cc3c2=O)cc1 returned TGFb SMAD3 inh -10.0%, HepG2 tox 2.2%, ATXN2 expr inh 3.7% and S2 tox inactive.
Screening COc1ccc(/C=N/NC(=O)c2ccc3c(c2)OCCO3)cc1[N+](=O)[O-] returned TGFb SMAD3 inh -6.8%, IL1B secr inh -4.4, HepG2 tox -23.3%, ATXN2 expr inh -3.0% and S2 tox inactive.
`C=CCN=C1NN=C(c2cc(C)n(CCOC)c2C)CS1` gave TGFb SMAD3 inh -4.2%, IL1B secr inh -12.8, HepG2 tox -4.5%, ATXN2 expr inh -22.8% and S2 tox inactive.
Clc1ccc(-c2c[n+](Cc3ccc(Cl)cc3Cl)c3n2CCCCC3)cc1 was read as TGFb SMAD3 inh -23.4%, IL1B secr inh -81.5*, HepG2 tox -27.4%, ATXN2 expr inh inconclusive and S2 tox inconclusive.
`CCCSc1cc(N2CCN(C)CC2)nc(-c2ccc(OC)cc2)n1` gave TGFb SMAD3 inh inconclusive, IL1B secr inh -56.9*, HepG2 tox -87.6%, ATXN2 expr inh -31.5% and S2 tox inactive.
`Cc1ccccc1NC(=O)c1nc(S(=O)(=O)Cc2ccccc2F)ncc1Cl` gave TGFb SMAD3 inh 4.47µM* and HepG2 tox 5.62µM*.
`COc1cccc(Oc2ccc(N/C=C/C(=O)C(C)(C)C)cc2)c1` gave TGFb SMAD3 inh -13.9%, IL1B secr inh -64.7*, HepG2 tox -4.9%, ATXN2 expr inh 9.3%[11.3 µM] and S2 tox inactive.
COc1ccc(-c2cn3nc(N4CCCC(C(=O)Nc5cccc(OC)c5)C4)sc3n2)cc1 (centres undefined) was read as TGFb SMAD3 inh inconclusive, HepG2 tox -4.8%, ATXN2 expr inh -12.1% and S2 tox inactive.
`O=C(C[n+]1ccccc1Br)c1ccc(O)c(O)c1` gave TGFb SMAD3 inh -3.9% and HepG2 tox 1.6%.
For CC(=O)NCCOc1cccc2ccccc12 the results were TGFb SMAD3 inh -4.5%, IL1B secr inh 3.9, HepG2 tox -10.0%, ATXN2 expr inh 11.1% and S2 tox inactive.
Screening COc1ccc(CNC(=O)C2CCN(C(=O)c3csc(Nc4ccc(C)cc4)n3)CC2)cc1 returned TGFb SMAD3 inh 2.3%, IL1B secr inh -52.8*, HepG2 tox -32.3%, ATXN2 expr inh -1.9% and S2 tox inactive.
For COc1ccc(OC)c(NC(=O)NC2CCCCCCC2)c1 the results were TGFb SMAD3 inh 1.5%, IL1B secr inh inconclusive, HepG2 tox -20.1%, ATXN2 expr inh 9.7% and S2 tox inactive.
Cc1nc([N+](=O)[O-])c(N2CCOCC2)n1Cc1ccccc1 was read as TGFb SMAD3 inh -7.8%, IL1B secr inh 8.6, HepG2 tox -19.0% and S2 tox inactive.
Screening COc1cc(OC)nc(-n2ncc(Br)c(Br)c2=O)n1 returned TGFb SMAD3 inh 3.55µM*, IL1B secr inh -95.8*, HepG2 tox 11.2µM* and ATXN2 expr inh inconclusive.
`CCCCn1c(=N)n(CC(=O)c2ccco2)c2ccccc21` gave TGFb SMAD3 inh -7.4%, IL1B secr inh inconclusive, HepG2 tox -2.1%, ATXN2 expr inh 3.0% and S2 tox inactive.
CCOc1ccc(C(O)(CCC(C)C)C(CN2CCOCC2)c2ccccc2)cc1 (centres undefined) was read as TGFb SMAD3 inh inconclusive, IL1B secr inh -60.1*, HepG2 tox -30.9%, ATXN2 expr inh -28.1% and S2 tox inactive.
Screening CC(=O)Nc1ccccc1-c1nc(CNC(=O)c2ccc(C)cc2)c(C)o1 returned S2 tox inactive.
Cc1ccc([N+](=O)[O-])cc1N(CC(=O)Nc1ccc(S(=O)(=O)Nc2cccc(C(F)(F)F)c2)cc1)S(C)(=O)=O was read as TGFb SMAD3 inh -93.6%, IL1B secr inh -84.1*, HepG2 tox -91.4%, ATXN2 expr inh inconclusive and S2 tox inactive.
For CC(C)=C1SC(N2CCN(Cc3ccccc3)CC2)=NC1=O the results were TGFb SMAD3 inh -3.3%, IL1B secr inh -11.8, HepG2 tox 0.8%, ATXN2 expr inh 24.5% and S2 tox inactive.
Screening Cc1ccc(S(=O)(=O)N2CCC(c3nc(-c4cccs4)nc4ccccc34)CC2)cc1 returned TGFb SMAD3 inh 24.8% and HepG2 tox -3.5%.
For CCOC(=O)N1C(=O)[C@](CC)(c2ccccc2)N1C(=O)OCC the results were TGFb SMAD3 inh inconclusive, IL1B secr inh -97.6*, HepG2 tox -26.3%, ATXN2 expr inh -18.8% and S2 tox inconclusive.
CCc1nc2c(OCc3cc(Cl)cc(Cl)c3)cccn2c1N(C=O)Cc1ccc(OC)cc1 was read as TGFb SMAD3 inh inconclusive, IL1B secr inh -78.5*, HepG2 tox -34.5%, ATXN2 expr inh inconclusive and S2 tox inconclusive.
Screening COc1cc2c(cc1OC)/C(=C/c1ccc(Cl)cc1)C(=O)OC2 returned TGFb SMAD3 inh 14.0%, IL1B secr inh -80.9*, HepG2 tox 5.9%, ATXN2 expr inh inconclusive and S2 tox inconclusive.
`Cc1ccc(-c2cc(C(=O)Oc3ccc(C#N)cc3)no2)cc1` gave TGFb SMAD3 inh inconclusive, HepG2 tox -20.2%, ATXN2 expr inh -2.6% and S2 tox inactive.
`Cc1ccc(C)c(C(=O)CCC(=O)N2CCN(c3cccc(C(F)(F)F)c3)CC2)c1` gave TGFb SMAD3 inh 11.2µM*, IL1B secr inh 2.0, HepG2 tox -49.2%, ATXN2 expr inh -17.1% and S2 tox inactive.
O=C1CC(c2ccc3c(c2)OCCO3)Oc2ccc([N+](=O)[O-])cc21 (centres undefined) was read as TGFb SMAD3 inh inconclusive, IL1B secr inh -68.5*, HepG2 tox -54.3% and S2 tox inactive.
Screening CC(/C=C1\SC(=S)N(CC(=O)O)C1=O)=C\c1ccccc1 returned TGFb SMAD3 inh -0.8%, IL1B secr inh -9.6, HepG2 tox -28.8%, ATXN2 expr inh 31.1% and S2 tox inactive.
